Results on eleven compounds are retold here after PubChem BioAssay (NCATS).

Inconclusive results are not listed. Calls of active or inactive are those of the source. Calls follow the shape of the dose curve; as a rule, active = well fitted cell-killing curve with a large enough effect; inconclusive = small, poorly fitted or top-dose-only effect, or effect the other way; inactive = no such curve, though single readings can be large or run the other way.
Potency is read from the fitted curve at half-maximal effect.

The nature of the experiment: Viability qHTS for spleen associated tyrosine kinase inhibitor (SYKi) drug resistant MV4-11 cells (AID 1963824). Also: nearly all actives have a fitted effect of over 35% in size. To be noted: SYKi-resistant MV4-11 viability, CellTiter-Glo, 72 h; series mostly up to 45 µM; viability, % of control: at the top concentration. Put shortly:
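CellTiter-Glo luminescence, read 10 min after reagent addition, reports viability after a 72 hr compound exposure. Cells are an MV4-11 line made resistant to SYK inhibition, seeded at 500 per well onto compound-containing plates.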
For orientation: Quantitative high-throughput screening tests each substance at several concentrations.
Turning to `CC1(C)CC[C@]2(C(=O)O[C@@H]3O[C@H](CO)[C@@H](O)[C@H](O)[C@H]3O)CC[C@]3(C)C(=CCC4[C@@]5(C)C[C@@H](O)[C@H](O)[C@@](C)(CO)C5[C@H](O)C[C@]43C)C2[C@@H]1O` (stereo partly specified), the “viability, % of control” value is 87.2% [at 17.3 µM] (inactive).
For `Nc1ncnc2c1c(-c1ccc(Oc3ccccc3)cc1)cn2C1CCCC1`, the Potency is 1.03 µM (active).
For the compound `C=C1CC[C@@H]2C(C)(C)CCC[C@@]2(C)[C@@H]1CC/C(=C/C(=O)OC)COC(C)=O`, the “viability, % of control” value is 71.8% (inactive).
Consider `O=c1ccn(C2OC(CO)C(O)C2O)c(=O)[nH]1` (stereo unspecified), for which the Potency is 2.06 µM (active).
For the compound `CC1(C)CC[C@@]2(C(=O)O[C@@H]3O[C@H](CO)[C@@H](O)[C@H](O)[C@H]3O)C(C1)C1=CCC3[C@@]4(C)CC[C@@H](O[C@@H]5O[C@H](C(=O)O)[C@@H](O[C@@H]6OC[C@@H](O)[C@H](O)[C@H]6O)[C@H](O[C@@H]6OC[C@](O)(CO)[C@H]6O)[C@H]5O)C(C)(C)C4CC[C@@]3(C)[C@]1(C)C[C@H]2O` (stereo partly specified), the viability, % of control is 12% [at 9.25 µM] (inactive).
As for `CN1CCN(C2Cc3ccccc3Sc3ccc(Cl)cc32)CC1` (stereo unspecified), the Potency is 3.35 µM (active).
Turning to `CCC/C=C1\OC(=O)C2=C1CCC(O)C2O` (stereo unspecified), the “viability, % of control” value is 85% (inactive).
With `Cc1ccc([C@@H]2O[C@H](CO)[C@@H](O)[C@H](O)[C@H]2O)cc1Cc1ccc(-c2ccc(F)cc2)s1`, the Potency was 16.6 µM (active).
Take `CC(C)C(C#N)O[C@@H]1O[C@H](CO[C@@H]2O[C@@H](C)[C@H](O)[C@@H](O)[C@H]2O)[C@@H](O)[C@H](O)[C@H]1O` (stereo partly specified): the “viability, % of control” value was 99.7% [at 17.3 µM] (inactive).
As to `CC(C)(O)C1=CCC23COC(C2)C(O)(C(=O)O)CCC13` (stereo unspecified), the “viability, % of control” value is 114% (inactive).
Take `CC(=O)c1c(OCCN2CCCCC2)c(OCCC(C)c2ccc(F)cc2)c2oc(C)nc2c1C` (stereo unspecified): the Potency was 7.31 µM (active).
